Molecules are shown by their SMILES. “And” between values parts separate entries of the source, which are not always exact repeats. Identical values can stand only once. Hit rate of the full screen: of about 16,000 compounds, about 4,000 (25%) were called active. Roughly 26% stayed inconclusive and do not appear here. Only a sample is shown. Unmarked numbers belong to inactive results. Calls follow the shape of the dose curve; as a rule, active = well fitted curve in the direction sought with a large enough effect; inconclusive = small, poorly fitted or top-dose-only effect, or effect the other way; inactive = no such curve, though single readings can be large or run the other way.

For orientation: AC50 means the concentration giving half of the maximal activity seen.
% is scaled to controls: 0 for no effect and ±100 for the full control effect.

Sequence of Cytochrome P450 2C9 (Homo sapiens) (P11712 whole entry, looked up): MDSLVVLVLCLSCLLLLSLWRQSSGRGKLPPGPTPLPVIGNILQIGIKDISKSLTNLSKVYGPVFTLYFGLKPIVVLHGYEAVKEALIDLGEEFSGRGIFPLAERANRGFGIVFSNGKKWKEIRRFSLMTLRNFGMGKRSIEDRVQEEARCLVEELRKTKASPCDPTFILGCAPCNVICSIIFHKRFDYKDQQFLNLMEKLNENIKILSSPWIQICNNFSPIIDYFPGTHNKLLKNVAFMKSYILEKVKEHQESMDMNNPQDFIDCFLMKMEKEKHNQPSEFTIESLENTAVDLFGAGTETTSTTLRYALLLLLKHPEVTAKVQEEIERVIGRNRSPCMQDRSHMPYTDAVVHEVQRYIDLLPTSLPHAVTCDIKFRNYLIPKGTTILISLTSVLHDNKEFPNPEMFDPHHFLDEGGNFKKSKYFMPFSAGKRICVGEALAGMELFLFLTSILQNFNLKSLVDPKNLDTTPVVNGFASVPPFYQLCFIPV

This assay has as its target Cytochrome P450 2C9 (Homo sapiens) (UniProt P11712). The assay can be described thus: Cytochrome panel assay with activity outcomes. The settings on record: recombinant CYP, pro-luciferin dealkylation, luminescence, p450-cyp2c9; series mostly up to 57.1 µM.
In the case of `CN(C)CCCc1cc(C(=O)Nc2ccc(-c3ccncc3)cc2)ccc1O`, the AC50 entry was “inactive”.

With `CCOC(=O)Nc1ccc(C(=O)NCC2CCCO2)cc1` (stereo not given), the AC50 result was “inactive”.

As to `Cn1cccc1C(=O)N1CCC2(CCCN(C(c3ccccc3)c3ccccc3)C2)CC1`, the half-maximal activity concentration (AC50) is 12.6 µM (active).

On to `Nc1ccc(N(S(=O)(=O)c2ccccc2)S(=O)(=O)c2ccccc2)c(Cl)c1`, for which the half-maximal activity concentration (AC50) is 3.16 µM (active).

As for `CCN1C(=O)[C@H]2[C@H]3[C@H](O)[C@H](O)C/C(=N/OC[C@@H](O)[C@H]4O[C@H]5OC(C)(C)O[C@H]5[C@@H]4O)[C@@H]3CC[C@@H]2C1=O`, the activity, negative = inhibition is 11.9% [at 11.4 µM].

For `COC(=O)N1CCC2(CC1)CN(C(c1ccccc1)c1ccccc1)C2`, the AC50 is 10 µM (active).

For the compound `CS(=O)(=O)N1CCC2(CCN(C(c3ccccc3)c3ccccc3)CC2)CC1`, the AC50 result is “inactive”.

Regarding `CCCN1CCN(C(=O)CN2C(=O)CC(C)(C)S(=O)(=O)c3ccccc32)CC1`, the AC50 result was “inactive”.

Consider `N[C@H](C(=O)O)c1nn[nH]n1`, for which the AC50 entry was “inactive”.

On to `O=S(=O)(c1ccccc1S(=O)(=O)N1CCCCC1)N1CCCCC1`, for which the AC50 is 28.2 µM (active).

For the compound `Cc1oc(-c2cccs2)[n+]([O-])c1C`, the AC50 result is “inactive”.

`COc1ccc(C(=O)/C=C(/C)N(C)C)cc1`: the AC50 result is “inactive”.

`S=C(S)NCCN1CCNCC1`: the activity, negative = inhibition was -16.5% [at 11.4 µM].

On to `COc1c(N2CCN(C(=S)Nc3ccc(F)cc3)C(C)C2)c(F)cc2c(=O)c(C(=O)O)cn(C3CC3)c12` (stereo not given), for which the AC50 entry is “inactive”.

As for `CCOCC(=O)Nc1cc(C(=O)Nc2cccc(C)c2C)ccc1Cl`, the AC50 entry was “inactive”.

As for `C[C@@]1(C(NC(=O)Cc2ccc(C(F)(F)F)cc2)c2ccc(-c3ccccc3)cc2)C[C@H]1C1CCCCC1` (stereo not given in full), the AC50 result was “inactive”.

As for `O=C(CSCc1ccccc1)Nc1ccc(S(=O)(=O)N2CCOCC2)cc1`, the AC50 is 10 µM (active).

Regarding `Cn1cc(-c2nc3cnc(Oc4ccccc4)nc3n(C3CC3)c2=O)c2ccccc21`, the AC50 result was “inactive”.

Take `CC(=O)Nc1nc(NC(C)=O)c2[nH]c(CO)nc2n1`: the activity, negative = inhibition was 15.3% [at 11.4 µM].

As for `CN1C(=O)CC[C@@H]1c1cccnc1`, the AC50 result was “inactive”.

Consider `Cc1nc(NC(=O)c2ccccc2)sc1-c1csc(Nc2cccc(Cl)c2)n1`, for which the concentration at half-maximal activity (AC50) was 3.55 µM (active).

For `Cc1cc(O)c(C(C)C)cc1CN1CCCCC1`, the activity, negative = inhibition is -3.21% [at 11.4 µM].

For `COc1cccc(-c2nc(Nc3ccncc3)c3ccccc3n2)c1`, the activity, negative = inhibition is -24.2% [at 2.29 µM].

For the compound `CCN(CC)C(=O)c1ccc(O)c(OC)c1`, the AC50 result was “inactive”.

As for `C#CCCCO/N=C1/C[C@@H](O)[C@@H](O)[C@@H]2[C@H]3C(=O)N(c4ccc(F)cc4F)C(=O)[C@@H]3CC[C@@H]12`, the activity, negative = inhibition is 7.37% [at 11.4 µM].

As to `CSc1cc2c(cc1C(F)(F)F)N(C(=O)Nc1cccnc1)CC2`, the concentration at half-maximal activity (AC50) was 0.00631 µM (active).

With `CCOC(=O)C(=Cc1ccc(-c2ccsc2C(=O)OC)o1)C(=O)OCC`, the half-maximal activity concentration (AC50) was 1.26 µM (active).

As to `CS(=O)(=O)N1CCC2(CCCN(c3ncccn3)C2)CC1`, the AC50 result was “inactive”.

With `Cc1cc2nc3c(=O)[nH]c(=O)nc-3n(CC(O)C(O)C(O)CO)c2cc1C` (stereo not given), the activity, negative = inhibition is -17.3% [at 25.6 µM].

Turning to `CC(C)=NO[C@@H](C)c1cc(-c2c(C)cc(C)cc2C)no1`, the activity, negative = inhibition is -0.976% [at 11.4 µM].

Consider `CCOC(=O)c1cnc(-c2ccccc2)nc1Oc1ccc(Cl)cc1`, for which the AC50 result is “inactive”.

With `O=C(O)CCCCCn1c(SCC(=O)N2CCCC2)nc2ccsc2c1=O`, the AC50 result is “inactive”.

With `Nc1nc2c(c(=O)[nH]1)N[C@H](CCNc1ccc(C(=O)O)cc1)CN2`, the activity, negative = inhibition is 10.2% [at 11.4 µM].

Consider `CON(C)C(=O)c1nnc2c3ccccc3n(S(=O)(=O)c3ccc(C)cc3)c2n1`, for which the activity, negative = inhibition is 12.1% [at 11.4 µM] and -11.7% [at 11.4 µM].

`CCCCCC1=C2CNC(CC(C)C)(C(=O)OC)C=C2C(C)C1=O` (stereo not given): the half-maximal activity concentration (AC50) is 3.16 µM (active).

Consider `CS(=O)(=O)N1CCC2(CC1)CN(c1ncccn1)C2`, for which the AC50 entry was “inactive”.

Regarding `Clc1ccccc1-c1nc(N2CCNCC2)c2ccccc2n1`, the activity, negative = inhibition was 2.98% [at 2.29 µM].

Regarding `Cc1noc(C)c1-c1nccc(N(C)Cc2ccco2)n1`, the activity, negative = inhibition was 10.6% [at 2.29 µM].

Take `CO[C@@H]1COC(=O)[C@H]2CCCN2C(=O)[C@@H](C)COC(=O)C/C=C\[C@H]1C`: the activity, negative = inhibition is 14.2% [at 11.4 µM].

`CC(C)[C@H]1C(=O)C(C(N)=O)=C(O)[C@]2(O)C(=O)C3=C(O)c4c(O)ccc(N(C)C)c4C[C@H]3C[C@@H]12`: the AC50 result was “inactive”.

As for `CCCCc1ccc(NC(=S)NCc2cccs2)cc1`, the AC50 is 12.6 µM (active).

Turning to `CCOC(=O)CCN1C(=O)[C@H]2[C@H]3[C@H](O)[C@H](O)C/C(=N/OC/C=C(\C)CCC=C(C)C)[C@H]3CC[C@@H]2C1=O`, the activity, negative = inhibition was 3.33% [at 11.4 µM].

As to `Cc1ccc(NC(=O)C(=O)NCc2ccc(/C=C(/C#N)C(=O)NCc3cccnc3)o2)cc1`, the concentration at half-maximal activity (AC50) is 0.631 µM (active).

For the compound `O=C(NC(=S)Nc1cccc(Cl)c1N1CCCCC1)c1ccco1`, the AC50 is 5.01 µM (active).

`Cc1ccc(S(=O)(=O)N2CCN(Cc3ccccc3C(F)(F)F)CC2)cc1`: the AC50 was 39.8 µM (active).

Turning to `Cn1cnc([N+](=O)[O-])c1SCC(=O)O`, the activity, negative = inhibition is 4.52% [at 11.4 µM].

For `CCSc1nnc(NC(=O)COc2ccc3ccccc3c2)s1`, the AC50 is 0.224 µM (active).

Turning to `CN(C)c1ncc2nc(-c3cccs3)c(=O)n(-c3ccccc3)c2n1`, the AC50 entry was “inactive”.

As to `CCn1ccnc1C[C@@H]1COc2ccccc2O1`, the AC50 entry is “inactive”.

As to `COc1ccc(CNC(=O)c2csc(Cc3ccc(Cl)cc3)n2)cc1`, the AC50 is 3.98 µM (active).

With `CCCNC(=O)Nc1ccc2c(c1)nc(C)n2C`, the AC50 entry was “inactive”.

For the compound `COc1ccc(C2N(c3ccccn3)C(=O)C3CCCN32)c(OC)c1` (stereo not given), the AC50 result was “inactive”.

On to `O=C(c1cnccn1)N1CCC2(CCCN(c3cccc(-c4ccccc4)c3)C2)CC1`, for which the AC50 is 20 µM (active).

Take `COc1ccccc1CN1CC2(CCN(S(C)(=O)=O)CC2)C1`: the AC50 entry was “inactive”.

Take `O=C1C2CCCN2c2ccc(S(=O)(=O)N3CCOCC3)cc2N1Cc1cccc(C(F)(F)F)c1` (stereo not given): the AC50 is 5.01 µM (active).

As to `CS(=O)(=O)N1CCC[C@@]2(CCN(c3ccncc3)C2)C1`, the AC50 entry was “inactive”.

In the case of `COC(=O)C1=C(C)NC(=O)NC1c1ccsc1` (stereo not given), the AC50 entry was “inactive”.

Regarding `CC(C)(C)NC(=O)CSc1nnc(Cc2ccc3c(c2)OCO3)n1C1CCCCC1`, the AC50 entry is “inactive”.

Consider `Cc1ccccc1NC(=O)CN1CCC(n2nnc3ccccc32)CC1`, for which the AC50 entry was “inactive”.

On to `O=c1c(CCc2ccccc2)nc2cncnc2n1Cc1ccc(F)cc1`, for which the AC50 was 7.94 µM (active).

For `CCCSc1nc(NCc2ccco2)c2c3c(sc2n1)COC(C)(C)C3`, the AC50 was 6.31 µM (active).

For the compound `O=C(NCC1CCCO1)C1CCC(=O)N1CCc1ccccc1` (stereo not given), the AC50 entry is “inactive”.

In the case of `CC(C)N(C(=O)CSc1nc2ccccc2n1-c1ccccc1)C(C)C`, the concentration at half-maximal activity (AC50) was 15.8 µM (active).

Regarding `Clc1ccc2oc(-c3cccnc3)nc2c1`, the AC50 entry was “inactive”.

Take `CCN1C(=O)[C@H]2[C@H]3[C@H](O)[C@H](O)C/C(=N/O[C@@H]4O[C@H](COC(C)=O)[C@@H](OC(C)=O)[C@H](OC(C)=O)[C@H]4OC(C)=O)[C@@H]3CC[C@@H]2C1=O`: the activity, negative = inhibition is -1.58% [at 11.4 µM].

Regarding `O=C(O)c1cc(N=Nc2ccc([N+](=O)[O-])cc2)ccc1O`, the activity, negative = inhibition is -19.1% [at 11.4 µM].

With `CC(=O)N1CCC2(CCCN(Cc3nccs3)C2)CC1`, the AC50 entry is “inactive”.

On to `CCCCCC(=O)Nc1cccc(-c2nc3ncccc3o2)c1`, for which the AC50 is 17.8 µM (active).

`COc1ccc(CNC(=O)c2csc(Cc3ccc(OC)cc3)n2)cc1`: the concentration at half-maximal activity (AC50) is 10 µM (active).

In the case of `O=C(c1cccc(F)c1)N1CCC[C@@]2(CCN(Cc3nccs3)C2)C1`, the AC50 was 10 µM (active).

With `O=C(Nc1nnc(C2CC2)s1)c1ccncc1`, the AC50 is 8.91 µM (active).

For `[N-]=[N+]=NC[C@@H]1O[C@@H](n2cnc3c(N)ncnc32)[C@@H]2O[C@@H]21`, the activity, negative = inhibition was 2.07% [at 11.4 µM].

Regarding `COc1ccc(C(=O)N2CCC[C@@]3(CCN(C(=O)Nc4ccccc4)C3)C2)cc1`, the AC50 result was “inactive”.

On to `Cc1cc(-c2ccc(/C=N/n3cnnc3)o2)c([N+](=O)[O-])cc1C`, for which the AC50 was 2.51 µM (active).

With `CCCCNC(=O)NC1C(NC(=O)NCCCC)N(C)C(=O)N1C` (stereo not given), the AC50 entry is “inactive”.

Regarding `COc1ccc(S(=O)(=O)N2CCC(N3CCCCC3)CC2)cc1`, the AC50 result is “inactive”.

As to `COC(=O)[C@]1(C)CCC(c2ccc(C)cc2)=C(CC(=O)O)C1`, the activity, negative = inhibition is 3.21% [at 11.4 µM].

On to `O=C(O)C[C@H](Cc1ccccc1Cl)C(=O)O`, for which the activity, negative = inhibition was 2.18% [at 11.4 µM].

As for `Cc1cc(NC(=O)C2CCCCC2)nc2c1c(=O)oc1ccccc12`, the AC50 was 14.1 µM (active).

Regarding `O=C(Cn1cnc2ccccc2c1=O)Nc1nnc(SCc2ccccc2)s1`, the AC50 was 8.91 µM (active).

Regarding `N=C(N)SCCc1cnc[nH]1`, the AC50 entry was “inactive”.

As for `O=C(Nc1nccs1)C1Cc2ccccc2CN1S(=O)(=O)c1ccc(F)cc1` (stereo not given), the AC50 was 12.6 µM (active).

As for `COCCNc1nc(-c2ccccc2C(F)(F)F)nc2ccccc12`, the activity, negative = inhibition is -9.26% [at 2.29 µM].

As for `CNC(=O)NC(=O)CSc1nnc(-c2ccco2)n1Cc1ccccc1`, the AC50 entry is “inactive”.

On to `CCN1C(=O)[C@H]2[C@H]3[C@H](O)[C@H](O)C/C(=N/OCC[C@H]4C=C[C@H](OC(C)=O)[C@@H](COC(C)=O)O4)[C@@H]3CC[C@@H]2C1=O`, for which the activity, negative = inhibition was -15% [at 11.4 µM].

The values are drawn from PubChem BioAssay AID1851 (National Center for Advancing Translational Sciences (NCATS), 2009).
